Experiment in all cases: DAPPL (digital affinity profiling via proximity ligation, sequencing); 10 mM Tris-HCl pH 7.5, 50 mM NaCl, 1 mM DTT, 4% glycerol, room temperature, 30 min; GST-TFs on glutathione beads, 16-mer random dsDNA library, 0.1% formaldehyde crosslink after washing; high values mean tight binding
Common to all, as to details: protein: recombinant; tags: N-terminal GST; dsDNA, one strand shown

The target of one test is T1, FLI1 (Homo sapiens, UniProt Q01543 1-452).
T1 sequence: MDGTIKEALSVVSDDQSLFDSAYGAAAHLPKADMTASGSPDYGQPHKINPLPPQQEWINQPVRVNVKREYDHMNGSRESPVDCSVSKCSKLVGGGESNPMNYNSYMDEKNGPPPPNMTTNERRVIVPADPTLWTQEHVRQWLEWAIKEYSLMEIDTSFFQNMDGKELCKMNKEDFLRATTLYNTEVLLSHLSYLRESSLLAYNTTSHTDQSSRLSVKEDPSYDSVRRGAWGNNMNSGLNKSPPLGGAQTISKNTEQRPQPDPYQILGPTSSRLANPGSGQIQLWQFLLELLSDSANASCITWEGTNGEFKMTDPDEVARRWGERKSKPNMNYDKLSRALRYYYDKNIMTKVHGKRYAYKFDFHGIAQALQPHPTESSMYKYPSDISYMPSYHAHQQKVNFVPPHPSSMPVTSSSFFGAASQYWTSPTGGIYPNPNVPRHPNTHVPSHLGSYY
A digest of the protocol:
(§1)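 Pools of DNA-barcoded human transcription factors, expressed in yeast as GST fusions on glutathione beads and combined with a tag-only sample, were incubated with 200 nmole of a 16-mer random double-stranded DNA library. Incubation took 30 min at room temperature in Tris/NaCl/DTT/glycerol buffer and was followed by washing, 0.1% formaldehyde crosslinking, proximity ligation (BsaI/T4 ligase, 1 h, 37 °C), PCR amplification and sequencing on an Illumina NextSeq500. Binding signal is the ratio of a hexamer's read frequency for a factor to its frequency for the tag-only sample.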

A further test has as its target T2, ELK1 (Homo sapiens, UniProt P19419 1-428).
T2 sequence: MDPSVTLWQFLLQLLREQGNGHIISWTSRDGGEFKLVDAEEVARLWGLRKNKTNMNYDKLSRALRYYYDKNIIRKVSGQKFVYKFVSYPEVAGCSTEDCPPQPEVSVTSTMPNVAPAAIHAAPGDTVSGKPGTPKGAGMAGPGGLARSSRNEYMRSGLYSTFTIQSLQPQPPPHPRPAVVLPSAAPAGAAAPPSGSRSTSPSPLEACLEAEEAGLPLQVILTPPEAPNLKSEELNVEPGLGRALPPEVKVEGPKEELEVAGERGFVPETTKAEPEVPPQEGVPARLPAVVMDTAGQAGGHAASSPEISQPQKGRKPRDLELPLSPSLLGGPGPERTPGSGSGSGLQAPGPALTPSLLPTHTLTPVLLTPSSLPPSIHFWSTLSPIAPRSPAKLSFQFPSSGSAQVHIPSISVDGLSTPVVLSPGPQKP
A digest of the protocol: as §1

For the next test, the target named is T3, GABPA (Homo sapiens, UniProt Q06546 1-454).
T3 sequence: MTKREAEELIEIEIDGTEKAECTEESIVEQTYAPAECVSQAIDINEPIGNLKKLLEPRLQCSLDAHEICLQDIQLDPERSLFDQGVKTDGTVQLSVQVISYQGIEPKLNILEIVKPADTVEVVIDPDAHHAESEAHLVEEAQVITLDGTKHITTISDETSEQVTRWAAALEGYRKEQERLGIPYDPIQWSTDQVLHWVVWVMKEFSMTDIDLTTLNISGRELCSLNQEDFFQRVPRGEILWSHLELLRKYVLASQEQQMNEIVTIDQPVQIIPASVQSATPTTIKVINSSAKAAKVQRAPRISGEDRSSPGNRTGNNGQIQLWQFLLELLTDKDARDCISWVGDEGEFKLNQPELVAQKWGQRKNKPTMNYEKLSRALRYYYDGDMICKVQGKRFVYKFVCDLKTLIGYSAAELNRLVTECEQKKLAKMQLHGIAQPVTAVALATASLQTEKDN
The method in brief:
as §1

For the next test, the target named is T4, ERG (Homo sapiens, UniProt P11308 1-479).
T4 sequence: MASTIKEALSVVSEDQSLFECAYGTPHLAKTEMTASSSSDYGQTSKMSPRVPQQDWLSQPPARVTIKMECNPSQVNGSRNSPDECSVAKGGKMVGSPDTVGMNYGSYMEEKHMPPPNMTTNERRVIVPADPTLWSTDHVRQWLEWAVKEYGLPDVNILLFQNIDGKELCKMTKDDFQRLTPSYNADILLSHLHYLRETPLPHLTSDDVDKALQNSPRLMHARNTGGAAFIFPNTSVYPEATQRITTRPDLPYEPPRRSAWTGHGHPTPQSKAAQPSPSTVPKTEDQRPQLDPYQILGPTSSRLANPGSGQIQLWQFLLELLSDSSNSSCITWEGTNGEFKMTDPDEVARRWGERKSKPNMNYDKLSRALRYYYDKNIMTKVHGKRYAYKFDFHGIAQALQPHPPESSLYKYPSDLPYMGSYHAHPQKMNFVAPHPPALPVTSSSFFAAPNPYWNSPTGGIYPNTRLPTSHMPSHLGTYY
A digest of the protocol:
as §1

The target in a further test is ELF1 (Homo sapiens, UniProt P32519 1-619). A digest of the protocol:
as §1

The next test concerns the target T5, EHF (Homo sapiens, UniProt Q9NZC4 1-300).
T5 sequence: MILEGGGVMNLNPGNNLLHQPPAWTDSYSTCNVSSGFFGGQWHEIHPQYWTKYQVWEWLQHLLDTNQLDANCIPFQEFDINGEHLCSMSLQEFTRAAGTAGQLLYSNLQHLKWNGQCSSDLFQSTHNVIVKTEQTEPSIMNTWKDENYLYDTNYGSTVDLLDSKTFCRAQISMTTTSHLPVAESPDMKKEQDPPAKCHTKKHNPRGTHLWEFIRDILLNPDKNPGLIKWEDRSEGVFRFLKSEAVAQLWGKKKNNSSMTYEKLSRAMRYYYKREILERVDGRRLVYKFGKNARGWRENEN
A digest of the protocol: as §1

The next test deals with SPI1 (Homo sapiens, UniProt P17947 1-270). A digest of the protocol: as §1
In a further test the target is SPIB (Homo sapiens, UniProt Q01892 1-262). A digest of the protocol: as §1
Sequence of SPIB (Q01892 whole entry): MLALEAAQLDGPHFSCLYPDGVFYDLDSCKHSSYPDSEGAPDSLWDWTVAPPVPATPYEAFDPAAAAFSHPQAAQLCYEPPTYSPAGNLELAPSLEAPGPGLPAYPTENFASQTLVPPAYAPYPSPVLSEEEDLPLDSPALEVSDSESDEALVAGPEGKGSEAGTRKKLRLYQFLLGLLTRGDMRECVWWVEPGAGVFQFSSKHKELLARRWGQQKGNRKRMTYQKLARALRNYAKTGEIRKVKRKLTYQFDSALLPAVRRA
A further test deals with T6, ELK3 (Homo sapiens, UniProt P41970 1-407).
T6 sequence: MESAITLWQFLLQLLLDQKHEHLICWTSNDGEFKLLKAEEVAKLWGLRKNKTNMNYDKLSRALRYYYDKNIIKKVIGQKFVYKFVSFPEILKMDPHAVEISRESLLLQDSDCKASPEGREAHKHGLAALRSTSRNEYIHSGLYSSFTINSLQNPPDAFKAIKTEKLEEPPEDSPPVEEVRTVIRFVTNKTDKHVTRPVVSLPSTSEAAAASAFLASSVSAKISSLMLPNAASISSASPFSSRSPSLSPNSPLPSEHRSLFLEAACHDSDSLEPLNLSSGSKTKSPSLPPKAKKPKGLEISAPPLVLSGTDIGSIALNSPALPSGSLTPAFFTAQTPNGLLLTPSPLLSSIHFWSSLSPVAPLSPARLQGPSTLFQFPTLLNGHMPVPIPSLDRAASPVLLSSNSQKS
The method in brief: as §1

In paper PMC7862700, “An all-to-all approach to the identification of sequence-specific readers for epigenetic DNA modifications on cytosine” one finds binding signal data, which are given here for seven sequences.

Sequence of ELF1 (P32519 whole entry): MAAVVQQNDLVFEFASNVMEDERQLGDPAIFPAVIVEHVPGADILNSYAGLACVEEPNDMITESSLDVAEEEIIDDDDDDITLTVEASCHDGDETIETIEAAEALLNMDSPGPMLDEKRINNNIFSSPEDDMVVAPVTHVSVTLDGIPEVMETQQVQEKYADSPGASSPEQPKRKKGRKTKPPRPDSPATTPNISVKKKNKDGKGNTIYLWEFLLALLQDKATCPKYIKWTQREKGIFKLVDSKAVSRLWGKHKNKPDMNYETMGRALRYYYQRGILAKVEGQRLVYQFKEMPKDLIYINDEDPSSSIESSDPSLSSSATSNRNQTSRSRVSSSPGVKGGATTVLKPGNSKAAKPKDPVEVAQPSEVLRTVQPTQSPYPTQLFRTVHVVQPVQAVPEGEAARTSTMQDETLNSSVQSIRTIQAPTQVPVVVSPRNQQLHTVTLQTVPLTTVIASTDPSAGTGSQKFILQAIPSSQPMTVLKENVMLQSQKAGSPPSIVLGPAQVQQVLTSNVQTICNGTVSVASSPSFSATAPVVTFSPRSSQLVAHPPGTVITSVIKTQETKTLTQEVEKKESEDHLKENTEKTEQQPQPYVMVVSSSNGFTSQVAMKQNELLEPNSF

Regarding TTTGCC, the binding signal is 1.42 fold enrichment (6-mer frequency, TF over GST control) with FLI1; 1.26 fold enrichment (6-mer frequency, TF over GST control) in the test with ELK1; 1.2 fold enrichment (6-mer frequency, TF over GST control) with GABPA; 1.26 fold enrichment (6-mer frequency, TF over GST control) with ERG; 1.23 fold enrichment (6-mer frequency, TF over GST control) in the test with ELF1; 1.22 fold enrichment (6-mer frequency, TF over GST control) with EHF. The binding signal is 1.23 fold enrichment (6-mer frequency, TF over GST control) in the test with SPI1; 1.31 fold enrichment (6-mer frequency, TF over GST control) with SPIB; 1.21 fold enrichment (6-mer frequency, TF over GST control) with ELK3.

With ATCCCC, the binding signal with FLI1 is 1.47 fold enrichment (6-mer frequency, TF over GST control); with ELK1 it was 1.46 fold enrichment (6-mer frequency, TF over GST control); with GABPA, 1.35 fold enrichment (6-mer frequency, TF over GST control); in the test with ERG, 1.52 fold enrichment (6-mer frequency, TF over GST control); with ELF1, 1.5 fold enrichment (6-mer frequency, TF over GST control); in the test with EHF, 1.46 fold enrichment (6-mer frequency, TF over GST control). Further, the binding signal with SPI1 is 1.39 fold enrichment (6-mer frequency, TF over GST control); with SPIB, 1.39 fold enrichment (6-mer frequency, TF over GST control); with ELK3, 1.2 fold enrichment (6-mer frequency, TF over GST control).

Take AATAGT: the binding signal is 1.21 fold enrichment (6-mer frequency, TF over GST control) in the test with FLI1; 1.2 fold enrichment (6-mer frequency, TF over GST control) with ELK1; 1.2 fold enrichment (6-mer frequency, TF over GST control) with GABPA; 1.31 fold enrichment (6-mer frequency, TF over GST control) in the test with ERG; 1.19 fold enrichment (6-mer frequency, TF over GST control) in the test with ELF1; 1.23 fold enrichment (6-mer frequency, TF over GST control) with EHF. Also, the binding signal in the test with SPI1 is 1.17 fold enrichment (6-mer frequency, TF over GST control); with SPIB, 1.22 fold enrichment (6-mer frequency, TF over GST control); in the test with ELK3, 1.11 fold enrichment (6-mer frequency, TF over GST control).

As to CTGACT, the binding signal in the test with FLI1 is 1.25 fold enrichment (6-mer frequency, TF over GST control); with ELK1, 1.26 fold enrichment (6-mer frequency, TF over GST control); with GABPA it was 1.29 fold enrichment (6-mer frequency, TF over GST control); with ERG it was 1.22 fold enrichment (6-mer frequency, TF over GST control); in the test with ELF1, 1.32 fold enrichment (6-mer frequency, TF over GST control); in the test with EHF it was 1.31 fold enrichment (6-mer frequency, TF over GST control). Also, the binding signal in the test with SPI1 was 1.27 fold enrichment (6-mer frequency, TF over GST control); in the test with SPIB it was 1.43 fold enrichment (6-mer frequency, TF over GST control); with ELK3 it was 1.26 fold enrichment (6-mer frequency, TF over GST control).

On to GGACCT, for which the binding signal was 1.42 fold enrichment (6-mer frequency, TF over GST control) in the test with FLI1; 1.37 fold enrichment (6-mer frequency, TF over GST control) with ELK1; 1.41 fold enrichment (6-mer frequency, TF over GST control) with GABPA; 1.33 fold enrichment (6-mer frequency, TF over GST control) with ERG; 1.35 fold enrichment (6-mer frequency, TF over GST control) with ELF1; 1.35 fold enrichment (6-mer frequency, TF over GST control) with EHF. In addition, the binding signal is 1.28 fold enrichment (6-mer frequency, TF over GST control) with SPI1; 1.33 fold enrichment (6-mer frequency, TF over GST control) with SPIB; 1.37 fold enrichment (6-mer frequency, TF over GST control) with ELK3.

As for CTATTT, the binding signal in the test with FLI1 was 1.7 fold enrichment (6-mer frequency, TF over GST control); with ELK1 it was 1.67 fold enrichment (6-mer frequency, TF over GST control); in the test with GABPA, 1.74 fold enrichment (6-mer frequency, TF over GST control); with ERG, 1.77 fold enrichment (6-mer frequency, TF over GST control); with ELF1 it was 1.58 fold enrichment (6-mer frequency, TF over GST control); with EHF it was 1.85 fold enrichment (6-mer frequency, TF over GST control). In addition, the binding signal in the test with SPI1 is 1.76 fold enrichment (6-mer frequency, TF over GST control); with SPIB, 1.81 fold enrichment (6-mer frequency, TF over GST control); in the test with ELK3, 1.85 fold enrichment (6-mer frequency, TF over GST control).

On to TGTTTC, for which the binding signal with FLI1 is 1.91 fold enrichment (6-mer frequency, TF over GST control); in the test with ELK1, 1.85 fold enrichment (6-mer frequency, TF over GST control); in the test with GABPA it was 1.59 fold enrichment (6-mer frequency, TF over GST control); with ERG it was 1.97 fold enrichment (6-mer frequency, TF over GST control); in the test with ELF1, 1.8 fold enrichment (6-mer frequency, TF over GST control); with EHF it was 1.79 fold enrichment (6-mer frequency, TF over GST control). Further, the binding signal in the test with SPI1 is 1.69 fold enrichment (6-mer frequency, TF over GST control); with SPIB, 1.74 fold enrichment (6-mer frequency, TF over GST control); with ELK3, 1.61 fold enrichment (6-mer frequency, TF over GST control).
